Screening data: PubChem, The Scripps Research Institute Molecular Screening Center
PME-1 primary – PME-1 (human) inhibition. Q9Y570. hit rate 0.53% among 320,000. inhibition, % at 5.9 µM. AID 2130. recombinant PME-1, FP-Rh probe fluorescence polarization;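 active = inhibition above the campaign mean of all compounds plus 3 SD, cut at about 26% in these data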;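 also: competitive labeling of PME-1 active site by serine hydrolase directed probe; 0% = PME-1 with DMSO and 100% = wells lacking PME-1 enzyme; inhibitors block probe labeling so polarization falls and inhibition rises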
LYPLA2 inh – counter-screen for PME1 inhibitors: inhibitors of human LYPLA2 | O95372 | recombinant LYPLA2, FP-Rh probe fluorescence polarization | inhibition, % at 5.9 µM | hit rate 0.38% among 320,000 | AID 2177;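 active = inhibition above the screen-wide mean plus 3 SD, limit set per campaign, cut at about 26% in these data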;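 also: 0% = LYPLA2 with DMSO and 100% = wells lacking LYPLA2 enzyme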
Target sequence (O95372 whole entry, looked up): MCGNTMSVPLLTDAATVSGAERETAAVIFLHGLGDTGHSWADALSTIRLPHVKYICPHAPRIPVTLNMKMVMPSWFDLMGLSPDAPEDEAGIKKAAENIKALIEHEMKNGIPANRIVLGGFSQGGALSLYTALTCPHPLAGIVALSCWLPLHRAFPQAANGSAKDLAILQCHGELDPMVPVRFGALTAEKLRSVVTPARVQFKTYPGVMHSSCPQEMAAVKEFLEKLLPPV
Fam108B inh – Fam108B inhibition, counter-screen for RBBP9 inhibitors; recombinant Fam108B, FP-Rh probe fluorescence polarization; inhibition, % at 9.51 µM; hit rate 0.33% among 300,000; AID 1947;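 active = inhibition above the screen mean inhibition plus 3 SD, computed separately per campaign, cut at about 18% in these data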;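 also: inhibitors lower polarization as less probe binds the enzyme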
GSTO1 inh – counter-screen for RBBP9 inhibitors: inhibitors of human GSTO1 | P78417 | recombinant GSTO1, activity-based probe fluorescence polarization | inhibition, % at 5.96 µM | hit rate 1.1% among 300,000;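 active = inhibition above the campaign mean inhibition plus 3 SD, cut at about 35% in these data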;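 also: 0% = GSTO1-1 with DMSO and 100% = wells lacking GSTO1-1 enzyme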
PAD4 inh – blocks human protein arginine deiminase 4. Q9UM07. recombinant PAD4, RCA probe fluorescence polarization. inhibition, % at 6.36 µM. hit rate 0.41% among 330,000. AID 485272;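 active = percent inhibition above a cutoff equal to the mean of all tested compounds plus 3 SD, cut at about 15% in these data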;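 also: 0% = PAD4 with RCA probe and DMSO and 100% = probe without PAD4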
LYPLA1 inh – blocks human lysophospholipase 1, a PME1 counter-screen; O75608; recombinant LYPLA1, FP-Rh probe fluorescence polarization; inhibition, % at 5.9 µM; hit rate 0.16% among 320,000; AID 2174;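 active = inhibition above the mean of all tested compounds plus 3 SD, set per campaign, cut at about 14% in these data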;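 also: inhibitors block serine hydrolase probe labeling of LYPLA1 so polarization falls; 0% = enzyme with DMSO and 100% = wells lacking LYPLA1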
Starred values were filed as active, the others as inactive. This is a sample that favours compounds with a hit; in the whole collection about 1.8% have one here.

O=C1CC(c2ccc3ccccc3c2)NN1 (stereo unspecified) was read as PME-1 primary 2, LYPLA2 inh 4, PAD4 inh -4 and LYPLA1 inh -1.
CC(=O)C1=C(c2ccccc2)NC(=O)NC1c1ccc(O)c(O)c1 (stereo unspecified) was read as PME-1 primary -1, LYPLA2 inh -9, Fam108B inh 2, GSTO1 inh 37*, PAD4 inh -4 and LYPLA1 inh -3.
`COc1cc(/C=N/NC(=S)Nc2cccc(S(=O)(=O)N(C)C)c2)ccc1O` gave PME-1 primary 39*, LYPLA2 inh 2, Fam108B inh 5, GSTO1 inh 5, PAD4 inh -5 and LYPLA1 inh -5.
Screening Cc1c(C)c2cc(Cl)c(O)c(CN(C)C)c2oc1=O returned PME-1 primary 0, LYPLA2 inh 6, Fam108B inh 2, GSTO1 inh 0, PAD4 inh -2 and LYPLA1 inh 4.
COc1cc2c(c(OC)c1OC)-c1ccc(NC(=O)c3ccc(F)cc3)c(=O)cc1[C@@H](NC(C)=O)CC2 was read as PME-1 primary 31*, LYPLA2 inh 0, Fam108B inh 25*, GSTO1 inh 6, PAD4 inh -5 and LYPLA1 inh -3.
Screening Cc1cc2nc3c(=O)n(CCc4ccccc4)c(=O)[nH]c3nc2cc1N returned PME-1 primary 54*, LYPLA2 inh 2, Fam108B inh 9, GSTO1 inh 37*, PAD4 inh 1 and LYPLA1 inh -3.
`Cc1ccn2nc(C(=O)OCC(=O)N(CC(C)C)C3CCS(=O)(=O)C3)nc2n1` (stereo unspecified) gave PME-1 primary 3, LYPLA2 inh 4, PAD4 inh 7 and LYPLA1 inh 1.
CCOc1ccc(CONS(=O)(=O)c2ccc(NC(C)=O)cc2)cc1Cl was read as PME-1 primary -7, LYPLA2 inh 0, Fam108B inh -3, GSTO1 inh 13, PAD4 inh 1 and LYPLA1 inh -6.
CC(C)c1ncc(C(O)c2cccc3ccccc23)n1C (stereo unspecified) was read as PME-1 primary -1, LYPLA2 inh 0, Fam108B inh -2, GSTO1 inh 36*, PAD4 inh 0 and LYPLA1 inh -2.
Screening COc1ccc(/C=N/Nc2nc(N)cc(Cl)n2)cc1OC returned PME-1 primary 3, LYPLA2 inh 2, Fam108B inh 2, GSTO1 inh -2, PAD4 inh -2 and LYPLA1 inh 4.
`CCN(CC)S(=O)(=O)c1cccc(C(=O)N/N=C/c2cccc(O)c2O)c1` gave PME-1 primary 14, LYPLA2 inh 1, Fam108B inh 0, GSTO1 inh 43*, PAD4 inh -12 and LYPLA1 inh -5.
C=C(C)COc1ccc(-c2[nH]ncc2-c2ccc(OC)c(OC)c2)c(O)c1 was read as PME-1 primary 29*, LYPLA2 inh 8, Fam108B inh 5, GSTO1 inh -1, PAD4 inh 0 and LYPLA1 inh 0.
For N#C/C(=C(/O)c1ccc(Cl)cc1)c1nc2ccccc2[nH]1 the results were PME-1 primary -3, LYPLA2 inh 0, Fam108B inh 0, GSTO1 inh 4, PAD4 inh -4 and LYPLA1 inh 0.
Screening COc1cccc(N2CCN(c3ncnc4c3[nH]c3ccc(F)cc34)CC2C)c1 (stereo unspecified) returned PME-1 primary 28*, LYPLA2 inh 8, Fam108B inh 16, GSTO1 inh -14, PAD4 inh 0 and LYPLA1 inh 0.
For CCOc1cc(/C=C2/SC(=S)N(CC(=O)O)C2=O)ccc1OC(=O)c1cccs1 the results were PME-1 primary -32, LYPLA2 inh -19, Fam108B inh -13, GSTO1 inh -64, PAD4 inh 0 and LYPLA1 inh -10.
`COc1ccccc1NS(=O)(=O)c1cccc(-n2c(O)c(C=Nc3ccccc3C(=O)O)c3ccccc3c2=O)c1` gave PME-1 primary 82*, LYPLA2 inh 3, Fam108B inh 18, GSTO1 inh -2, PAD4 inh 0 and LYPLA1 inh 8.
`COc1ccc2ccccc2c1/C=N/NC(=S)Nc1cc(S(=O)(=O)N2CCOCC2)ccc1N1CCOCC1` gave PME-1 primary -3, LYPLA2 inh -12, Fam108B inh -4, GSTO1 inh -9, PAD4 inh 3 and LYPLA1 inh -4.
